# Source: PubChem BioAssay AID463173 (ICCB-Longwood Screening Facility, Harvard Medical School, 2010)
# The campaign covered roughly 52,000 compounds. About 1,700 (3.3%) were called active. Cut-off read from the data, not from the text of the source: active = survival mostly below about 52% (no sharp cut-off); inactive = mostly above about 56%. Shown is part of a subset that was picked to be rich in actives.
# Tested on: Wild type
# Test: growth inhibition of S. aureus wild type versus tarO mutant, primary screen, teichoic acid synthesis inhibitors, RN4220, OD600 (AID 463173)
# Settings: S. aureus RN4220 wild type/DeltatarO growth, OD600, 18 h, hits give low values, screened at 18.75 µg/mL (by protocol)
row,Structure (SMILES),survival
1,Cn1c(C=Nc2ccc(Cl)cc2)nc2ccccc21,111% (inactive)
2,COc1cccc(NS(=O)(=O)c2ccc3[nH]cc(C(=O)NCCc4ccc(C)cc4)c(=O)c3c2)c1,124% (inactive)
3,CCc1nnc(SCc2ccc(F)cc2Cl)c2cc3sc(C)cc3n12,96% (inactive)
4,O=C(CSc1nc2ccsc2c(=O)n1-c1ccc(Br)cc1)NCc1ccccc1,80% (inactive)
5,COc1ccccc1CCNC(=O)c1cc2ccccn2n1,152% (inactive)
6,Cc1ccc(CNC(=O)Cn2c(SCC(=O)Nc3ccc(F)cc3)nc3ccccc32)cc1,131% (inactive)
7,Cc1oc2ncnc(N3CCOCC3)c2c1C(=O)NCCc1ccccc1,85% (inactive)
8,O=C(NC1CCCCC1)c1ccc(Cn2c(SCc3ccc(F)cc3)nc3cccnc32)cc1,0% (active)
9,CCOc1ccc(CCNC(=O)c2ccc3c(c2)N(Cc2ccccc2F)C(=O)c2ccccc2S3=O)cc1OCC (stereo unspecified),84% (inactive)
10,COc1ccc(-c2nc(C)c(CCNC(=O)c3cccs3)s2)cc1OC,69% (inactive)
11,O=C(Nc1ccc(OCc2cc(=O)n3c4c(sc3n2)CCCC4)cc1)c1cccc(F)c1,78% (inactive)
12,Cc1ccc2c(c1)c1c(c(=O)n(-c3ccccc3)c(=O)n1CC(=O)NCC1CCCO1)n2C (stereo unspecified),72% (inactive)
13,COc1cc(NC(=O)CSc2nc3ncccc3o2)cc(OC)c1,57% (inactive)
14,Cc1ccc(Cn2c(CNC(=O)c3cccc(C)c3)nc3ccccc32)cc1,107% (inactive)
15,Cc1ccc2onc(CC(=O)Nc3ccc(C(C)C)cc3)c2c1,85% (inactive)
16,CC(C)(C)C(=O)Nc1ccc2nc(SCCOc3ccccc3Cl)sc2c1,99% (inactive)
17,O=C1NC(=O)C(Nc2ccccc2Cl)S1 (stereo unspecified),108% (inactive)
18,CCc1ccc(Cn2c(CNS(=O)(=O)c3ccc(C)c(C)c3)nc3cccnc32)cc1,71% (inactive)
19,CCOc1cc(C(Nc2cc(C)ccn2)c2ccc3cccnc3c2O)ccc1OC (stereo unspecified),145% (inactive)
20,Cc1ccc2oc(-c3ccc(C)c(NC(=O)C(C)(C)Oc4ccc(Cl)cc4)c3)nc2c1,43% (inactive)
21,CCCCNC(=O)c1cc2n(n1)CCCN(Cc1ccc(C)cc1)C2=O,0% (active)
22,CCN(CC)C(=O)c1sc2c(c1C)c(=O)n(-c1ccc(Cl)c(Cl)c1)c(=O)n2Cc1cc(=O)n2c(C)cccc2n1,0% (active)

row,Structure (SMILES),survival
1,CCN1C(=O)C(O)(C(C)C(=O)c2ccccc2)c2ccccc21 (stereo unspecified),111% (inactive)
2,Cc1nc2c(C(=O)NCCc3ccccc3)cnn2c(C)c1Cc1c(F)cccc1Cl,71% (inactive)
3,Cc1cc(Cl)ccc1NS(=O)(=O)c1c(C(=O)N2CCCCCC2)c(C)n(C)c1C,77% (inactive)
4,CCOCCCn1c(SCC(=O)NCc2ccccc2)nc2c(sc3ccccc32)c1=O,-6% (active)
5,CCOc1cc(C(=O)N2CCn3c4c(c5cc(C)ccc53)CCCC42)cc(OCC)c1OCC (stereo unspecified),67% (inactive)
6,COC(=O)CSc1nc(-c2ccc(F)cc2)cc(C(F)(F)F)n1,123% (inactive)
7,CC1CCCN(c2csc3ccccc3c2=O)C1 (stereo unspecified),97% (inactive)
8,CCC(=O)N1CCc2cc(S(=O)(=O)CCC(=O)N3CCN(c4cccc(C)c4)C(C)C3)ccc21 (stereo unspecified),83% (inactive)
9,Cc1ccc(CNC(=O)C(C)n2ccc3cc(S(=O)(=O)N4CCCC4)ccc32)cc1 (stereo unspecified),66% (inactive)
10,CCN(CCCNC(=O)CN1N=C(c2ccc(C)cc2)CCC1=O)c1ccccc1,-2% (active)
11,CCOC(=O)CSc1nc(-c2ccc(C)cc2C)cc(-c2ccccc2)c1C#N,63% (inactive)
12,COc1ccc(CCNC(=O)C(=O)NCC(c2ccc3c(c2)OCO3)N2CCOCC2)cc1 (stereo unspecified),0% (active)
13,CCOCCCNC(=O)C(c1ccccc1)N(Cc1ccc2c(c1)OCO2)C(=O)c1ccc(NC(C)=O)cc1 (stereo unspecified),70% (inactive)
14,COc1ccc(CNS(=O)(=O)c2cc(Br)cc3c2N(C(C)=O)C(C)C3)cc1 (stereo unspecified),138% (inactive)
15,Cc1cc(C)cc(Nc2cc(C)nc3nc(-c4ccco4)nn23)c1,78% (inactive)
16,Cc1ccc(CNC(=O)CSc2n[nH]c(-c3ccc(F)cc3)n2)cc1,124% (inactive)
17,Cc1cc(C)c2c(c1)NC(=O)C2(O)c1c[nH]c2ccccc12 (stereo unspecified),97% (inactive)
18,CC1=C(C(=O)Nc2cccc(C(F)(F)F)c2)C2(CCCCCC2)OC1=O,0% (active)
19,O=c1c(S(=O)(=O)c2ccccc2)cn(Cc2ccc(F)cc2)c2cc(N3CCCCC3)c(F)cc12,74% (inactive)
20,COc1ccccc1N1CCN(c2ncnc3c2cnn3-c2cc(Cl)ccc2C)CC1,136% (inactive)
21,CC(C)N(C(=O)Cn1cc(SCC(=O)Nc2ccccc2F)c2ccccc21)C(C)C,86% (inactive)
22,CSc1cccc(NC(=O)c2cccc(N3CCCS3(=O)=O)c2)c1,115% (inactive)

row,Structure (SMILES),survival
1,CCc1ccccc1Nc1ncnc2c1nc1n2CCCC1,71% (inactive)
2,Fc1ccc(Nc2c(-c3ccccn3)nc3ccc(Cl)cn23)cc1,73% (inactive)
3,COc1ccc(/C=C\c2onc(C)c2S(=O)(=O)N2CCC(C(=O)Nc3ccccc3OC)CC2)cc1,116% (inactive)
4,Cn1nnnc1SCCNCc1ccccc1OCc1ccc(Cl)cc1Cl,56% (inactive)
5,Cc1cc(Nc2cccc(F)c2)n2nc(-c3ccco3)nc2n1,69% (inactive)
6,O=c1cc2nc(-c3ccccc3F)nc(SCc3ccc(Br)cc3)n2[nH]1,-2% (active)
7,CCOC(=O)c1ccccc1NC(=O)CCOc1ccccc1,6% (active)
8,CCn1c(SCCOc2ccccc2F)nc2ccccc21,-1% (active)
9,CCCCNC(=O)CSc1nc2cc3c(cc2c(=O)n1CCCC(=O)NCCc1ccc(OC)c(OC)c1)OCO3,129% (inactive)
10,Cc1cccc(NC(=O)CSc2nc3ccccc3nc2N2CCC(C)CC2)c1,-9% (active)
11,CCc1nc(NCCCO)c2nnn(Cc3ccccc3F)c2n1,106% (inactive)
12,O=C(Nc1ccc(F)cc1)Nc1ccc2snnc2c1,45% (inactive)
13,O=S(=O)(NCC(c1ccco1)S(=O)(=O)c1cccs1)c1ccc(F)c(C(F)(F)F)c1 (stereo unspecified),32% (inactive)
14,COc1ccc(C(=O)Oc2c(Sc3ccc(C)cc3)c(C)nn2C(C)(C)C)cc1OC,127% (inactive)
15,Cc1ccc(-n2c(=O)c3c(C)c(C(=O)N(C)C)sc3n(Cc3ccccc3C)c2=O)cc1C,73% (inactive)
16,COc1ccc(N2CCN(C(=O)CCn3nc(C)c(S(=O)(=O)N4CCCC4)c3C)CC2)cc1,80% (inactive)
17,COc1cc2nc(SCC(=O)Nc3c(C)cc(C)cc3C)n3nc(CCn4c(C)nc5ccccc54)nc3c2cc1OC,91% (inactive)
18,CC(C)NC(=O)CSc1nc2ccccc2nc1N1CCCCC1,-28% (active)
19,COc1ccc(NC(=O)c2c(NCc3cccs3)sc3c2CCCC3)cc1,80% (inactive)
20,CCOC(=O)N1CCc2c(sc(NCc3cccc(F)c3)c2C(=O)Nc2ccc(OC)cc2OC)C1,68% (inactive)
21,O=S(=O)(Nc1ccc(-c2ccc(N3CCCC3)nn2)cc1)c1ccc(C(F)(F)F)cc1,64% (inactive)
22,O=C(NCc1ccc(F)cc1)c1ccc2oc(=O)n(Cc3ccccc3)c2c1,-4% (active)
